In PubChem BioAssay (NCI):
This is part of a sample that, as a whole, favours compounds with a hit. Of some 79,000 tested, about 15% had one in any assay. Cut-off read from the data, not from the text of the source: active = growth inhibition above about 70%; inactive = the rest.

What was measured:
[1] = NCI Yeast Anticancer Drug Screen. Data for the rad50 strain (AID 155);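 note: 0% = growth of vehicle-only cultures of the same strain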; details: S. cerevisiae rad50 strain growth inhibition; at 50.0 µM; active compounds read high
Procedure, shortened: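 Readout: growth inhibition relative to vehicle-treated cultures. Compound exposure was carried out in a genetically defined yeast strain deficient in DNA damage repair.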

[2] = NCI Yeast Anticancer Drug Screen. Data for the mec2-1 strain (AID 157); details: S. cerevisiae mec2-1 strain, at 50.0 µM, active compounds read high
Procedure, shortened: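 Growth inhibition is read against vehicle-treated controls after compound exposure of the mec2-1 yeast strain, which is defective in DNA damage repair or cell cycle control.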

[3] = NCI Yeast Anticancer Drug Screen. Data for the sgs1 mgt1 strain (AID 161);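 note: 0% = growth of cultures given vehicle only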; details: S. cerevisiae sgs1 mgt1 strain, at 50.0 µM, active compounds read high
Procedure, shortened: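 This yeast growth screen uses a strain with defined DNA-repair lesions; compound-treated growth is compared with vehicle-treated growth.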

[4] = NCI Yeast Anticancer Drug Screen. Data for the cln2 rad14 strain (AID 165);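 note: 0% = growth equal to vehicle treated cultures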; details: S. cerevisiae cln2 rad14 strain, at 50.0 µM, active compounds read high
Procedure, shortened: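 Growth inhibition, relative to vehicle-treated controls, is the read-out. The test organism is a yeast strain with defined genetic alterations, cln2 rad14.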

[5] = NCI Yeast Anticancer Drug Screen. Data for the bub3 strain (AID 167); details: S. cerevisiae bub3 mutant strain, at 50.0 µM, active compounds read high
Procedure, shortened: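 Readout: yeast growth inhibition, expressed relative to vehicle-only wells. The test organism is a mutant strain from a panel with lesions in DNA repair or checkpoint genes.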

[6] = NCI Yeast Anticancer Drug Screen. Data for the mlh1 rad18 strain (AID 175); details: S. cerevisiae mlh1 rad18 strain growth inhibition; at 50.0 µM; active compounds read high
Procedure, shortened: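 Cells of a genetically altered yeast strain, deficient in DNA damage repair, were treated with compound. Their growth was then compared with that of vehicle-treated cultures to give inhibition.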

Measured: growth inhibition

OCc1ccc(Cl)cc1Cl
inactive: [1] 6.55% | [2] -0.25% | [3] -11.4% | [4] 10.3% | [5] -51.1% | [6] -27.9%

OC1CCCC2CCCC12 (stereo unspecified)
inactive: [1] 1% | [2] 1.15% | [3] -8.1% | [4] 15.4% | [5] 16.4% | [6] -5.75%

Cc1cc(S(=O)(=O)O)cc(C(C)(C)C)c1O
inactive: [1] -15.6% | [2] -11.4% | [3] 6.3% | [4] 6.25% | [5] -2.45% | [6] -20.6%

CCOC(=O)Cn1cnc2sc3c(c2c1=O)CCCC3
inactive: [1] 13.4% | [2] 21.1% | [3] 30.6% | [4] 28.7% | [5] 19.4% | [6] 35.9%

N#CC(C(=O)C(N)=O)c1nc2ccccc2s1 (stereo unspecified)
inactive: [1] 20.2% | [2] 9.45% | [3] 19.4% | [4] 5.8% | [5] -9.5% | [6] 2.25%

CCCCCCCCOC(=O)C1(O)CCCCC1
inactive: [1] 14.6% | [2] 28.4% | [3] 16.1% | [4] 4.2% | [5] 17.6% | [6] 36.1%

Nc1nc(N)c2cc(CNc3ccc(C(=O)NC(C(=O)O)C(=O)O)cc3)ccc2n1
inactive: [1] -39.1% | [2] 8.1% | [3] -3.15% | [4] -16.6% | [5] -14.2% | [6] -15.6%

CCOC(=O)CCC1(CCC(=O)OCC)c2ccccc2-c2ccccc21
inactive: [1] 3.65% | [2] 9% | [3] -1.85% | [4] -7.15% | [5] -3.75% | [6] 13%

c1ccc(C(=C2CCCCCCCCCCCCC2)c2ccccc2)cc1
inactive: [1] -25.2% | [2] 2.9% | [3] -2.9% | [4] -2% | [5] 25% | [6] -24%

Nc1nc2sc3ccccc3c(=O)n2n1
inactive: [1] -10.7% | [2] -31.9% | [3] 11.5% | [4] 19.1% | [5] -3.2% | [6] -9.85%

CC(=O)N1CCNC(c2ccccc2)C1(C)C (stereo unspecified)
inactive: [1] -3.05% | [2] -6.95% | [3] -11.3% | [4] -9.3% | [5] -13.4% | [6] 3.85%

C#CCOc1ccc(O)c(C(=O)OCCCOC(=O)c2cc(OCC#C)ccc2O)c1
inactive: [1] 16.1% | [2] 6.95% | [3] -3.9% | [4] 16.9% | [5] -2.1% | [6] 15.1%

COc1cc(CNc2ccc3nc4n(c(=O)c3c2)CCCCC4)cc(OC)c1OC
inactive: [1] -9.7% | [2] 13.4% | [3] 7.3% | [4] -19.2% | [5] -15.9% | [6] -21.2%

O=C1C2=Cc3ccccc3OC2(O)Oc2ccccc21 (stereo unspecified)
inactive: [1] 8.1% | [2] 6.4% | [3] -3.35% | [4] 3.35% | [5] 1.8% | [6] -73.2%

CC1(C)OC(=O)C=C[C@@]2(C)C1CC(=O)C1(C)C2CCC2(C)C(c3ccoc3)OC(=O)[C@H]3O[C@]321 (stereo partly specified)
inactive: [1] 2.55% | [2] -24.3% | [3] 11.3% | [4] 9.95% | [5] -7% | [6] -6.25%

CCCN(CCC)C1=Nc2ccccc2-n2cnnc2C1
inactive: [1] -22.4% | [2] 3.45% | [3] -25.6% | [4] 3.1% | [5] -2.25% | [6] -11.4%

O=C(O)C(CO)(c1ccccc1)c1ccccc1
inactive: [1] -3.2% | [2] -3.9% | [3] -8.25% | [4] -1.65% | [5] -1.55% | [6] -0.15%

Oc1ccc(Cl)cc1Cc1cc(Cl)cc(Cc2cc(Cl)cc(Cc3cc(Cl)cc(Cc4cc(Cl)ccc4O)c3O)c2O)c1O
inactive: [1] -31.2% | [2] 0.5% | [3] -5.4% | [4] -16.6% | [5] -26% | [6] -27.1%

CCC(=O)c1ccc2c(ccc3ccccc32)c1O
inactive: [1] -18.3% | [2] -6.8% | [3] -4.15% | [4] -22.1% | [5] 2.85% | [6] -11.6%

Cn1cnc([N+](=O)[O-])c1Sc1n[nH]c(-c2ccc(Cl)cc2)n1
inactive: [1] -11.6% | [2] 1.7% | [3] -7.75% | [4] 21.4% | [5] 17.1% | [6] -6.05%

CCON=C(c1ccc(Cl)cc1)c1ccc(Cl)cc1
inactive: [1] 2.45% | [2] -21.6% | [3] 12.7% | [4] 16.8% | [5] 26.1% | [6] 1.4%
